Measured values reported in PubChem BioAssay (NCI).
Values joined by “and” are separate entries in the source; they are usually repeats but may differ in a detail not shown here. Equal values may be shown once. Compounds without any hit were thinned out: in the full panel of roughly 79,000, 15% have a hit. No stated cut-off is given here; in the data, active means growth inhibition above about 70%; inactive means the rest.

Columns and labels:
[1] = NCI Yeast Anticancer Drug Screen. Data for the rad50 strain (AID 155);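 further: 0% = growth of vehicle-only cultures of the same strain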; conditions: S. cerevisiae rad50 strain growth inhibition; at 50.0 µM; stronger effect = higher value
In short: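 Relative growth inhibition (compound vs vehicle) was measured in yeast with a defined repair-gene alteration.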

[2] = NCI Yeast Anticancer Drug Screen. Data for the mec2-1 strain (AID 157); conditions: S. cerevisiae mec2-1 strain, at 50.0 µM, stronger effect = higher value
In short: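 Test agents were screened against the mec2-1 yeast strain, with defined DNA repair or cell cycle alteration. Growth was scored as inhibition against vehicle-only controls.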

[3] = NCI Yeast Anticancer Drug Screen. Data for the sgs1 mgt1 strain (AID 161);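 further: 0% = growth of cultures given vehicle only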; conditions: S. cerevisiae sgs1 mgt1 strain, at 50.0 µM, stronger effect = higher value
In short: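 Genetically altered yeast, compound exposure, growth inhibition relative to vehicle.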

[4] = NCI Yeast Anticancer Drug Screen. Data for the cln2 rad14 strain (AID 165);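 further: 0% = growth equal to vehicle treated cultures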; conditions: S. cerevisiae cln2 rad14 strain, at 50.0 µM, stronger effect = higher value
In short: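 Growth of compound-exposed yeast (cln2 rad14 genotype) measured and expressed as inhibition relative to vehicle.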

[5] = NCI Yeast Anticancer Drug Screen. Data for the bub3 strain (AID 167); conditions: S. cerevisiae bub3 mutant strain, at 50.0 µM, stronger effect = higher value
In short: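 Screening used yeast with an engineered genetic alteration affecting cell cycle control. Compound-exposed cultures were compared with vehicle cultures, and reduced growth was taken as inhibition.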

[6] = NCI Yeast Anticancer Drug Screen. Data for the mlh1 rad18 strain (AID 175); conditions: S. cerevisiae mlh1 rad18 strain growth inhibition; at 50.0 µM; stronger effect = higher value
In short: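 In this whole-cell yeast screen, a strain with altered DNA damage repair is challenged with compound, and its growth is measured against matched vehicle-treated controls.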

Measured: growth inhibition

O=C1C(Br)CCCCCCCCCC1Br (configuration not stated)
inactive: [1] -26.2% and 45% | [2] -6.4% and 11.2% | [3] 4.05% and 50% | [4] -3.1% and 22.9% | [5] -12.3% and 24.4% | [6] 0.9% and 36.4%

COc1ccc2c(c1)CCC1C[C@@H]3C[C@]21C=CC3=O (some centres not stated)
inactive: [1] 11.8% and -3.5% | [2] -11.8% and -6.75% | [3] 0.75% and 14.9% | [4] 9.6% and 8.05% | [5] 24% and 19.4% | [6] 5.15% and 11.7%

Cc1ccc(S(=O)(=O)Nc2cc(=O)[nH]c3c2CCC3)cc1
inactive: [1] -2.05% and 43.4% | [2] -4.75% and 18.3% | [3] 9.25% and -26.8% | [4] -52% and 0.65% | [5] -18% and 24.2% | [6] -6.2% and 2.9%

COc1ccccc1/C=C/C(=O)O
inactive: [1] 30.8% and 25.7% | [2] -7.85% and 14.2% | [3] -5.2% and -7.85% | [4] -7.8% and -13.9% | [5] 3.95% and 10.9% | [6] -22.4% and 6.65%

CCCCCCCC/C=C\CCCCCCCCOCC(O)CO (configuration not stated)
inactive: [1] -8.65% and -26.1% | [2] -25.6% and -20.9% | [3] -1.8% and -4% | [4] -17.9% and 3.35% | [5] -25.4% and -31.6% | [6] -27.6% and -20.8%

CC(CC(N)C(=O)O)C(=O)O (configuration not stated)
inactive: [1] -0.4% and -5.1% | [2] -4.75% and -22.6% | [3] -1.95% and -49.1% | [4] 0.25% and -68.8% | [5] 0.9% and -26.1% | [6] -1.85% and -17.2%

C=C1C[C@]23C[C@@]1(O)CC[C@H]2[C@@]12C=C[C@H](O)[C@@](C)(C(=O)O1)[C@H]2[C@@H]3C(=O)O
inactive: [1] -20.4% and -0.7% | [2] -39.5% and -16.6% | [3] -31.1% and -1.3% | [4] 0.4% and 0.9% | [5] -51.8% and -18.1% | [6] -52.4% and -3%

CCCCCCC1OCC(CC)C(CCC)O1 (configuration not stated)
inactive: [1] 24.4% and 2% | [2] 23.6% and 6.9% | [3] 17.1% and -6.05% | [4] -12.2% and -9.7% | [5] 17.2% and 15.2% | [6] 30.4% and -9.4%

NC(CCCc1ccccc1)C(=O)O (configuration not stated)
inactive: [1] 7.05% and 3.35% | [2] -7.4% and 0.65% | [3] -5.15% and 1.45% | [4] -77% and -22.5% | [5] 20.6% and -1.2% | [6] -26.9% and -10%

CC(=O)c1ccc(-c2ccccc2-c2ccccc2)cc1
inactive: [1] -9.3% and 43.7% | [2] 5.95% and 3.5% | [3] 3.6% and 16.4% | [4] -21.2% and -26.1% | [5] -0.3% and 4.35% | [6] 1.15% and 33.1%

NCC1CCC(CN)CC1 (configuration not stated)
inactive: [1] -23.9% and -37.9% | [2] -40.7% and -33.4% | [3] -17.6% and -24.7% | [4] -5.15% and 12.1% | [5] -28.9% and -25.8% | [6] -19.9% and -7.3%

O=C(NC(=O)C(C(=O)c1ccccc1)c1ccccc1)c1ccccc1 (configuration not stated)
inactive: [1] -3.95% and 2.65% | [2] 2.1% and -1.35% | [3] -6.9% and -12.2% | [4] 0.15% and 9.9% | [5] 5.6% and -4.05% | [6] -5.05% and -6.25%

COc1ccc2c(c1OC)C(=O)N1C2=Cc2c(cc3c(c2OC)OCO3)CC1N(C)C (configuration not stated)
inactive: [1] 16.7% and 30.1% | [2] -26.1% and 33.8% | [3] 39.9% and 57.1% | [4] 12.3% and 13% | [5] -11.8% and 17.6% | [6] 12.7% and 41.2%

Cc1ccc(N=Nc2c(O)ccc3cc(S(=O)(=O)O)ccc23)cc1
inactive: [1] 50.9% and 4.8% | [2] -15.5% and -2.8% | [3] 9.8% and 5.85% | [4] -6.85% and -6.7% | [5] -32.6% and 8.05% | [6] 22.8% and 9.35%

O=C(O)C1CC[N-]CC1.O=C(O)C1CC[N-]CC1.[Cl][Pt+2][Cl]
inactive: [1] 14.8% and -3.75% | [2] 13.6% and -0.6% | [3] 24.4% and -1.25% | [4] -5.25% and -42.3% | [5] -5.8% and -2.85% | [6] 17.5% and 5.45%

CC(=O)CCC1CC(=O)OC1(C)C (configuration not stated)
inactive: [1] -37.6% and 0.75% | [2] -30% and -11.2% | [3] -14.3% and -15.4% | [4] 7.85% and -5.75% | [5] -26.2% and -5.35% | [6] -26.2% and 23.8%

COC(=O)/C(Cc1cccc(OC(C)=O)c1C(=O)OC)=N/O
inactive: [1] -8.8% and 2.95% | [2] 16.2% and 12.4% | [3] 9.25% and -3.7% | [4] -10.5% and -99.8% | [5] -8.75% and 12.7% | [6] -13.2% and 3.55%
